Laboratory results published in PubChem BioAssay (NCATS).
Inconclusive results are not listed. Active and inactive are the calls of the source. The call rests on the fitted dose curve; in most records, active means well fitted cell-killing curve with a large enough effect; inconclusive means small, poorly fitted or top-dose-only effect, or effect the other way; inactive means flat fitted curve, though single readings scatter.

What was measured:
Test in all cases: Primary qHTS to identify gynecologic anti-cancer compounds using libraries of approved drugs and bioactive compounds (AID 1345084); further: nearly all actives have a fitted effect of over 55% in size
Details in all cases: Gynecologic cancer cell panel viability, ATPlite luminescence, 48 h; series mostly up to 57.5 µM
OV90 = test system: OV90
Method in brief: (§1)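 Luminescence from the ATPlite ATP-monitoring reagent indicates viable cell number; lower signal means cytotoxicity. Cells received compound 16 h after seeding and were exposed for 48 h across five concentrations.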

PA-1 = test system: PA-1
Method in brief: as §1

SKOV3 = test system: SKOV3
Method in brief: as §1

Tov-21-G = test system: Tov-21-G
Method in brief: as §1

Tov112D = test system: Tov112D
Method in brief: as §1
On the % scale 0 is the no-effect control and ±100 the full control effect.

CCC[C@@H]1O[C@@H]2C[C@H]3[C@@H]4CCC5=CC(=O)C=C[C@]5(C)[C@H]4[C@@H](O)C[C@]3(C)[C@]2(C(=O)CO)O1
inactive: Potency (OV90) | Potency (PA-1) | Potency (SKOV3) | Potency (Tov-21-G) | Potency (Tov112D)

CC(=O)OCC1(O)CCC2C(COC3OC(CO)C(O)C(O)C3OC(=O)/C=C/c3ccc(O)cc3)=COC(OC(=O)CC(C)C)C21 (stereo not given)
inactive: Potency (OV90) | Potency (PA-1) | Potency (SKOV3) | Potency (Tov-21-G) | Potency (Tov112D)

Cn1cc(-c2ccc3nnc(Sc4ccc5nn(C)cc5c4)n3n2)cn1
inactive: Potency (OV90) | Potency (PA-1) | Potency (SKOV3) | Potency (Tov-21-G) | Potency (Tov112D)

C=C1CCC2C(C)(COC(C)=O)CCCC2(C)C1CCC(C)CC(=O)O (stereo not given)
inactive: Potency (OV90) | Potency (PA-1) | Potency (SKOV3) | Potency (Tov-21-G) | Potency (Tov112D)

C[C@@H](O)[C@H](NC(=O)c1ccc(C#Cc2ccc(CN3CCOCC3)cc2)cc1)C(=O)NO
inactive: Potency (OV90) | Potency (PA-1) | Potency (SKOV3) | Potency (Tov-21-G) | Potency (Tov112D)

C=CC1(C)C=C2CCC3C(C)(C)C(O[C@@H]4O[C@@H](CO)[C@H](O)[C@H]4O)CCC3(C)C2CC1O[C@@H]1O[C@H](C)[C@H](O)[C@H](O)[C@H]1O (stereo not given in full)
inactive: Potency (OV90) | Potency (PA-1) | Potency (SKOV3) | Potency (Tov-21-G) | Potency (Tov112D)

C[C@]12C=C[C@@]3(CCC4[C@](C)(CO)CCC[C@@]4(C)C3CC1)C2 (stereo not given in full)
inactive: Potency (OV90) | Potency (PA-1) | Potency (SKOV3) | Potency (Tov-21-G) | Potency (Tov112D)

CC(C)C(CO)Nc1nc(Nc2ccc(C(=O)O)c(Cl)c2)c2ncn(C(C)C)c2n1 (stereo not given)
inactive: Potency (OV90) | Potency (PA-1) | Potency (SKOV3) | Potency (Tov-21-G) | Potency (Tov112D)

O=C(NCc1ccccn1)Nc1nnc(-c2ccco2)o1
inactive: Potency (OV90) | Potency (PA-1) | Potency (SKOV3) | Potency (Tov-21-G) | Potency (Tov112D)

CC1(C)CC[C@]2(C(=O)O[C@@H]3O[C@H](CO)[C@@H](O)[C@H](O)[C@H]3O)CC[C@]3(C)C(=CCC4[C@@]5(C)C[C@@H](O)[C@H](O)[C@@](C)(CO)C5CC[C@]43C)C2[C@@H]1O (stereo not given in full)
inactive: Potency (OV90) | Potency (PA-1) | Potency (SKOV3) | Potency (Tov-21-G) | Potency (Tov112D)

Cc1oc2ccccc2c1CNC(=O)NCc1cccs1
inactive: Potency (OV90) | Potency (PA-1) | Potency (SKOV3) | Potency (Tov-21-G) | Potency (Tov112D)

CC(C)C(C#N)O[C@@H]1O[C@H](CO[C@@H]2O[C@@H](C)[C@H](O)[C@@H](O)[C@H]2O)[C@@H](O)[C@H](O)[C@H]1O (stereo not given in full)
inactive: Potency (OV90) | Potency (PA-1) | Potency (SKOV3) | Potency (Tov-21-G) | Potency (Tov112D)

C=CC1C(OC2OC(CO)C(O)C(O)C2O)OC=C2C(=O)N3C(C(=O)O)Cc4c([nH]c5ccccc45)C3CC21 (stereo not given)
inactive: Potency (OV90) | Potency (PA-1) | Potency (SKOV3) | Potency (Tov-21-G) | Potency (Tov112D)

CC1=C(/C=C/C(C)=C\C=C\C(C)=C/C(=O)O)C(C)(C)CCC1
inactive: Potency (OV90) | Potency (PA-1) | Potency (SKOV3) | Potency (Tov-21-G) | Potency (Tov112D)

Cc1c2cc(c(C(=O)O)c1C)OC1OC(C(O)C(O)C1O)C(O)C(O)C1OC(O2)C(O)C(O)C1O (stereo not given)
inactive: Potency (OV90) | Potency (PA-1) | Potency (SKOV3) | Potency (Tov-21-G) | Potency (Tov112D)

O=C(Nc1ccn[nH]1)c1c(F)cccc1F
inactive: Potency (OV90) | Potency (PA-1) | Potency (SKOV3) | Potency (Tov-21-G) | Potency (Tov112D)

C[C@@H]1O[C@@H](O[C@H]2[C@H](O)[C@@H](C(=O)O)O[C@@H](O[C@H]3CC[C@@]4(C)C(CC[C@]5(C)C4CC=C4C6CC(C)(C)CC[C@]6(C(=O)O)CC[C@]45C)C3(C)C)[C@@H]2O[C@@H]2OC[C@@H](O)[C@H](O)[C@H]2O)[C@H](O)[C@H](O)[C@H]1O (stereo not given in full)
inactive: activity change, negative = cytotoxicity (OV90) 2.8% [at 11.6 µM] | activity change, negative = cytotoxicity (PA-1) 4.01% [at 11.6 µM] | activity change, negative = cytotoxicity (SKOV3) -0.245% [at 11.6 µM] | activity change, negative = cytotoxicity (Tov-21-G) 13.2% [at 11.6 µM] | activity change, negative = cytotoxicity (Tov112D) 4.42% [at 11.6 µM]

Nc1nc(-n2cc(C(=O)O)c(=O)c3cc(F)c(N4CC(O)C4)c(Cl)c32)c(F)cc1F
inactive: Potency (OV90) | Potency (PA-1) | Potency (SKOV3) | Potency (Tov-21-G) | Potency (Tov112D)

C=CC(C)(O)CC[C@H]1C(=C)CCC2[C@](C)(C(=O)O)CCC[C@@]21C (stereo not given in full)
inactive: Potency (OV90) | Potency (PA-1) | Potency (SKOV3) | Potency (Tov-21-G) | Potency (Tov112D)

CC1(C)CC[C@]2(C(=O)O)[C@H](O)C[C@]3(C)C(=CCC4[C@@]5(C)CC[C@H](O[C@@H]6O[C@H](CO[C@@H]7OC[C@H](O)[C@H](O)[C@H]7O[C@@H]7OC[C@@H](O)[C@H](O)[C@H]7O)[C@@H](O)[C@H](O)[C@H]6O[C@@H]6O[C@H](CO)[C@@H](O)[C@H](O)[C@H]6O)C(C)(C)C5CC[C@]43C)[C@@H]2C1 (stereo not given in full)
inactive: activity change, negative = cytotoxicity (OV90) 15.1% [at 11.6 µM] | activity change, negative = cytotoxicity (PA-1) -2.35% [at 11.6 µM] | activity change, negative = cytotoxicity (SKOV3) 21.8% [at 11.6 µM] | activity change, negative = cytotoxicity (Tov-21-G) -13.8% [at 11.6 µM] | activity change, negative = cytotoxicity (Tov112D) 1.64% [at 11.6 µM]
